Test results as given in ChEMBL document CHEMBL3988442, “University of Dundee, Small-Polar-MMV Screening Library” (2021).
The whole screen tested about 48,000 compounds, of which about 13,000 (27%) showed an effect of 50% or more. Some of the results follow.

tested on: Wolbachia pipientis; assay: Anti-Wolbachia Cell-Based Screen; assay type: functional; design: scale not given: in the data most compounds retested in dose-response had high values; details: 5 µM

SMILES | Percent Effect
Cc1cc(CNC(=O)CCCN2CCCCC2)n(C)n1 | -11.62%
CCSc1ccc(C(=O)N2CCCCC2C(=O)N2CCCC2)cn1 (stereo not drawn) | 151.8%
COCC(=O)N1CCO[C@H]2[C@H](OCc3cccnc3)CC[C@@H]21.O=C(O)C(F)(F)F | -4.337%
COCc1nc(C(=O)N2CCCC(n3ccnc3C(C)C)C2)cs1 (stereo not drawn) | 114%
O=C(c1ccc(SC(F)F)cc1)N1CCOCC1c1ncon1 (stereo not drawn) | 2.35%
Cc1cc(C)cc(S(=O)(=O)NCC2CNCCOC2)c1 (stereo not drawn) | 5.985%
O=C(N1CCCC(n2cncn2)C1)C1(c2cccc(F)c2)CC1 (stereo not drawn) | 123%
CCCS(=O)(=O)N1Cc2nccn2CC(Cn2cncn2)C1 (stereo not drawn) | 104.9%
COC(=O)c1cc(OCC2CCC2)cc(C(=O)N[C@H]2CC[C@H](O)CC2)c1 | -10.19%
COc1cccc(C(=O)N2CCCC(c3cc(C)[nH]n3)C2)c1OC (stereo not drawn) | 3.009%
CCN(CC)Cc1cc(C(=O)N2CCC3(CC2)NCCNC3=O)c(C)o1 | -9.012%
O=S(=O)(c1cccs1)N1CCN2C[C@H](OCC3CC3)C[C@H]2C1 | 12.99%
O=C(NCC1CCOCC1)[C@@H]1C[C@@H]2CCN(Cc3ccco3)C[C@H]2O1.O=C(O)C(F)(F)F | -3.417%
Cc1cnc(N2CCO[C@@H]3CC(COCc4cccnc4)C[C@H]32)nc1.O=C(O)C(F)(F)F.O=C(O)C(F)(F)F (stereo partly drawn) | 79.55%
COc1cccc(-c2cccc(-c3ccn(CC4COCCO4)n3)c2)n1 (stereo not drawn) | -14.19%
CCc1nnc(CN2CCc3[nH]c(-c4ccc(OC)cc4)nc3C2)o1 | -0.2672%
Cc1ccnc(NC(=O)CSCc2cccnc2)c1 | -2.126%
CCCS(=O)(=O)N1C[C@@H]2CN(Cc3cnn(C)c3)CCO[C@@H]2C1.O=C(O)C(F)(F)F | -20.93%
COCC1CN(Cc2ccc(C)o2)Cc2nnn(C)c21.O=C(O)C(F)(F)F (stereo not drawn) | 3.893%
Cc1ccc2c(n1)N(C)CCN(C(=O)C1CC1)C2.O=C(O)C(F)(F)F | -19.49%
CCn1cc(CNCC(c2ccc(C)s2)N2CCOCC2)cn1 (stereo not drawn) | 13.07%
CCC(C)(C)NC(=O)c1ccc(NC(=O)NCc2cc(C)no2)cc1 | -4.635%
C=C(C)Cn1ccc2cc(OC)c(F)cc2c1=O | -16.88%
Cc1nnc(-c2ccc(C(=O)Nc3ccnc(N(C)C)n3)cc2)o1 | -7.444%
CCc1ncc(C(=O)N2CCOCC2CC(=O)c2ccccc2)s1 (stereo not drawn) | -7.731%
CN(C)C(=O)COCC1CN(Cc2ccoc2)Cc2ncn(C)c21.O=C(O)C(F)(F)F.O=C(O)C(F)(F)F (stereo not drawn) | 111.6%

SMILES | Percent Effect
Cc1ccsc1CN(C)Cc1nc2c(cnn2C)c(=O)[nH]1 | 5.162%
NC(=O)c1cncc(-n2ccc(-c3cnccn3)n2)c1 | -26.19%
Cc1ncsc1-c1nnc(C2CCN(Cc3ccc(Cl)cc3)CC2)o1 | 113.6%
COC(=O)c1ccc(N2CCN(C(=O)C(C)C)C(C)C2)cc1 (stereo not drawn) | 1.031%
O=C(O)C(F)(F)F.c1cncc(N2CCCC3(CCN(CC4CCCO4)CC3)C2)c1 (stereo not drawn) | 83.5%
Cc1cncc(C(=O)N2CCC3(CC2)C(=O)Nc2ccccc23)c1 | -7.764%
CC1CN(C)CCN1C(=O)NCCCn1ccnc1 (stereo not drawn) | 19.65%
COC(CNC(=O)c1cn(C)nn1)c1ccccc1C (stereo not drawn) | -14.48%
O=C(c1cc(F)cc(Cl)c1)N1C[C@@H]2CC[C@H](C1)N(Cc1ccccc1)C2 | 106.3%
CC(C)NC(=O)NCCn1nc(C(F)(F)F)n(C)c1=O | -4.799%
Cc1ccc(NC2CCN(C(=O)c3cccn3C)CC2)nn1 | 4.199%
COc1ccc(Cl)cc1-n1c(COC(C)C)n[nH]c1=O | 9.918%
N#Cc1cc(S(N)(=O)=O)ccc1NC1CCc2cc(Cl)ccc21 (stereo not drawn) | -7.649%
CN(Cc1nccn1C)S(=O)(=O)Cc1cccc(C#N)c1 | 6.063%
Cc1ccc(C)c(Oc2ccc(CNC(=O)C3CCS(=O)(=O)C3)cn2)c1 (stereo not drawn) | -2.907%
CCCS(=O)(=O)c1ncc(CN2CCC(CO)CC2)n1CC1CCCO1 (stereo not drawn) | 10.89%
CN1CC(C(=O)NCCc2ccc(F)c(Br)c2)CC1=O (stereo not drawn) | 95.91%
Cc1ncc(CNCC(C)O)c2cc(C(=O)c3ccc(Br)cc3)oc12.Cl (stereo not drawn) | 102.9%
Cc1ccccc1N1CCN(C(=O)c2ccc[nH]2)C(C)C1 (stereo not drawn) | -11.11%
CCc1ncncc1C(=O)Nc1ccc2ccn(CCN(C)C)c2c1 | -10.28%
Cc1cc(C(=O)N2CC[C@@H]3CO[C@@H](CN4CCCC4)[C@@H]3C2)no1 | -4.858%
Clc1ccccc1OC1CN(CC2CCOC2)C1 (stereo not drawn) | -8.991%
Cc1ncc(CNC(=O)CCc2cccc(F)c2)c(C2CCCN2C)n1 (stereo not drawn) | 2.906%
CC(C)Cn1nnnc1SC(C(=O)NCc1cccnc1)C(C)C (stereo not drawn) | 111.1%
Cc1c[nH]c(CN2CCOC(c3ccc(Cl)cc3)C2)c(C)c1=O (stereo not drawn) | 100.9%
O=C(NCC(O)c1ccc(Cl)s1)c1ccoc1 (stereo not drawn) | 3.126%

SMILES | Percent Effect
CC1CN(C)CCN1C(=O)c1ccn(-c2ccccc2Cl)n1 (stereo not drawn) | 97.32%
CN(C)Cc1cc(=O)n2c(n1)CN(C(=O)Cc1cccs1)CCC2.O=C(O)C(F)(F)F | 4.562%
Cc1ccc(C)c(CNC(=O)NC(C)(C(=O)O)c2ccco2)c1 (stereo not drawn) | 3.789%
Nc1nc(CCCNC(=O)c2ccccc2C2CCNC2)cs1 (stereo not drawn) | 16.63%
Cc1noc(C(C)Nc2ccc3oc(C(C)C)nc3c2)n1 (stereo not drawn) | 8.094%
CC(C)(C)CNCC1(O)CCCN(Cc2ccccc2F)C1=O (stereo not drawn) | -15.35%
CC(=O)N1CCC(N2CCOC(CC3CCCCC3)C2)CC1 (stereo not drawn) | -12.42%
Cc1cc(C(=O)NCC(C)N2CCc3ccccc32)on1 (stereo not drawn) | 128.5%
Cc1nc(O)cc(CN2C[C@H](NS(=O)(=O)N(C)C)[C@@H](C3CC3)C2)n1 | -8.548%
COc1cc(N2C[C@H]3CN(C(=O)c4cnccn4)C[C@H]3C2)ncn1 | 6.779%
COc1ccccc1Oc1ncccc1CNC(=O)C(C)N1CCCC1 (stereo not drawn) | -2.64%
NC(=O)c1cccc(OCC(=O)N2CCCC(n3cccn3)C2)c1 (stereo not drawn) | -3.677%
COCCn1/c(=N\C(=O)CN(C)S(C)(=O)=O)sc2cc(OC)ccc21 | -16.36%
COCCN1CCN(CCCS(C)(=O)=O)CC1C (stereo not drawn) | 0.5325%
CN(Cc1ccc(-n2cccn2)cc1)c1cc(N)nc(N)n1 | -3.397%
CCC1COCCN1C(=O)CNC(=O)c1ccsc1 (stereo not drawn) | -5.336%
CCOC(=O)[C@]12CCCN(Cc3cccs3)C[C@H]1CN(C(C)=O)C2.O=C(O)C(F)(F)F | 93.24%
CCOC(=O)CCC(=O)N1CCC(Oc2ccc(C(F)(F)F)cn2)CC1 | 3.938%
N#Cc1cccnc1N1CCCC(CO)(Cc2ccc(F)cc2)C1 (stereo not drawn) | -22.45%
COc1ccc(C(=O)N2CC[C@@H](N3CCC(O)CC3)[C@H](O)C2)cc1C | -6.669%
O=C(NC1(c2nccs2)CCCC1)c1cc(C2CC2)[nH]n1 | -18.19%
COc1cccc(Nc2nc(C3CCNCC3)c3ccccn23)c1.Cl | 85.66%
Cn1cc(CNCCc2nccs2)c(-c2cccnc2)n1 | 5.46%
Cc1nccnc1CN1CCC2(CCCN(C3CCOCC3)C2=O)C1 (stereo not drawn) | 1.539%
CC[C@H](C)[C@H](N)C(=O)Nc1nc(-c2cnc(N(C)CCO)nc2)cs1 | 103.7%
CC(C)c1nn(C)c(Cl)c1CNCc1cccnc1N(C)C.Cl | 4.509%

SMILES | Percent Effect
CCO[C@@H]1CCN(C(=O)c2ccc[nH]2)[C@@H]1Cc1cccnc1.O=C(O)C(F)(F)F | 0.6367%
N#CC(NC(=O)CCCOc1cccnc1)c1ccccc1Cl (stereo not drawn) | 111.5%
O[C@H]1[C@H](n2cc(-c3ccccn3)nn2)c2ccccc2C12CCNCC2 | -37%
O=C(Cn1ccc2ccccc21)N1CCC(Oc2cnccn2)CC1 | 0.2299%
CCS(=O)(=O)N1CCC2(CC1)CC(Oc1ccccn1)CO2.O=C(O)C(F)(F)F (stereo not drawn) | 11.25%
Cc1nn(C)c(C)c1C1CCCN1CCCC#N (stereo not drawn) | 2.05%
CCc1c(C(=O)O)nnn1-c1cccc(C)c1C | 95.29%
CCOc1ccc(NC(=O)c2ccc(C#N)cc2C)cc1CO | -12.77%
COCCNc1ncc(-c2onc(C)c2C)c(-c2ccco2)n1 | 94.53%
Cn1nnnc1SCCNC(=O)c1cccc2ccnn12 | 0.6807%
Cc1ncccc1CNCC1CCCN1c1cccnn1 (stereo not drawn) | 86.13%
COc1cc(NC(=O)c2ccccc2F)c(C(=O)N(C)C)cc1OC | -7.835%
Cn1ccc(C(=O)N2CCCC2c2ccc3c(c2)OCCO3)cc1=O (stereo not drawn) | 4.386%
CS(=O)(=O)CCCNC1(c2cccc(F)c2)CC1 | 13.79%
O=C(c1cc(COc2ccc3c(c2)OCO3)[nH]n1)N1CCOCC1 | 16.23%
CCCS(=O)(=O)c1ccc(N2CCN(c3ccccn3)CC2)nn1 | 2.245%
Cn1nc(CN2CCOCC2)c2c1CN(C(=O)c1ccc[nH]1)C2 | -8.763%
CCN1CC(C(=O)NC(C)(C)CC)CC1=O (stereo not drawn) | -10.63%
CN(Cc1ccncn1)C(=O)C1(Oc2ccc(Cl)cc2)CCNCC1 | -1.2%
COc1coc(CN2CCCC3(CCC(=O)N(CC4CC4)C3)C2)cc1=O (stereo not drawn) | -7.938%
CN(CCn1cccn1)S(=O)(=O)c1ccc(C#N)cc1 | -4.99%
CCCOc1cc(Cl)c(CN2CCNC(C(=O)NC3CC3)C2)cc1OC (stereo not drawn) | -0.8522%
Cc1nc(C2CCCN2CCCNS(C)(=O)=O)no1 (stereo not drawn) | 5.107%
O=C(Cc1ccccc1)N1CCOC(c2nc(-c3ncccn3)no2)C1 (stereo not drawn) | 104.4%
O=C(c1ccco1)N1C(CO)[C@]2(O)CC[C@H]1CC2 (stereo partly drawn) | 85.33%
